# Laboratory results from the supplement of paper PMC7156485.
# ± gives the standard deviation of the averaged measurements.
# Columns and labels:
# Settings in all cases: concentration: 10 µM; 24 h
# HCC1569 [1] = test: cell number relative to DMSO (% of DMSO); higher = more cells (less growth inhibition / toxicity)
# Summary of the method: (§1)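 HCC1569 and TDF cells (800 per well, 384-well plates, RPMI with 10% FBS) were treated with compounds at 10 µM for 24 h at 37 °C, in triplicate. Cells were fixed in 3.7% formaldehyde and stained with a rabbit anti-H1.0 antibody, an AlexaFluor 647 secondary and DAPI; six fields per well were imaged at ×10. H1.0 nuclear intensity or cell number is expressed as percent of the plate DMSO control, taking the median of replicates. HCC1569 values were smoothed for positional effects.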
# TDF [2] = test: as above
# Summary of the method: as §1
# TDF [3] = test: H1.0 immunofluorescence intensity relative to DMSO (% of DMSO); higher = stronger H1.0 induction, active = 120 or more
# Summary of the method: as §1
# HCC1569 [4] = test: H1.0 immunofluorescence intensity relative to DMSO (% of DMSO); higher = stronger H1.0 induction, active = 140 or more
# Summary of the method: as §1
# 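Wherever H1.0 immunofluorescence intensity relative to DMSO is given: TDF is a line of transformed human dermal fibroblasts of mesenchymal origin.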
# 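Wherever cell number relative to DMSO is given: TDF denotes transformed human dermal fibroblasts of mesenchymal origin.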
Structure (SMILES),cell number (HCC1569 [1]),cell number (TDF [2]),H1.0 immunofluorescence intensity (TDF [3]),H1.0 immunofluorescence intensity (HCC1569 [4])
COc1cc2nccc(Oc3ccc(NC(=O)Nc4ccc(F)cc4F)c(F)c3)c2cc1OC,74.9,59.9,103 (inactive),108 (inactive)
O=C(C=Cc1ccc(O)c(O)c1)c1ccc(O)cc1O [Butein],74.3,89.2,94.3 (inactive),133 (inactive)
CCC(C)n1ncn(-c2ccc(N3CCN(c4ccc(OCC5COC(Cn6cncn6)(c6ccc(Cl)cc6Cl)O5)cc4)CC3)cc2)c1=O (centres undefined) [Itraconazole],79.5,93,108 (inactive),149 (active)
Cc1[nH]c2ccccc2c1CC(=O)N[C@@H](Cc1ccccc1)C(=O)N(C)c1ccccc1,100,109,88.8 (inactive),119 (inactive)
CCCCNc1ccc(C(=O)OCCN(C)C)cc1.Cl [Tetracaine hydrochloride],100,101,102 (inactive),95.8 (inactive)
O=c1c(O)c(-c2ccc(O)cc2)oc2cc(O)cc(O)c12 [Kaempferol],98.4,93.9,93.5 (inactive),115 (inactive)
N#Cc1ccc(N2N=C3c4ccc(C(=O)O)cc4CCC3C2C2CCCC2)cc1Cl (centres undefined),101,110,85.4 (inactive),101 (inactive)
CCCCCC(O)C=CC=CCCCCCCCCCC(=O)O (centres undefined),99.4,90.3,95.7 (inactive),96.8 (inactive)
CCCCC=CCCCCCCCC(=O)O [9(E)-Tetradecenoic acid],98.8,106,98.8 (inactive),98 (inactive)
O=C(O)c1cc(N(Cc2ccccc2O)Cc2cc(O)ccc2O)ccc1O [Lavendustin A],105,89.4,108 (inactive),97.9 (inactive)
CCCC(CCC)C(=O)NO [N-hydroxy-2-propylpentanamide],100,102,98.7 (inactive),80.8 (inactive)
N=C([NH3+])N1CCc2ccccc2C1.N=C([NH3+])N1CCc2ccccc2C1.O=S(=O)([O-])[O-] [Debrisoquin sulfate],104,107,101 (inactive),101 (inactive)
NC1CCN(c2nc3c(cc2F)c(=O)c(C(=O)O)cn3-c2ccc(F)cc2F)C1 (centres undefined) [Tosufloxacin],106,102,105 (inactive),104 (inactive)
"CCC1Cc2cc(O)ccc2C2=C1c1ccc(O)cc1CC2CC [(R,R)-cis-Diethyl tetrahydro-2,8-chrysenediol]",87.5,110,87.9 (inactive),107 (inactive)
CN(C)CC=C(c1ccc(Br)cc1)c1cccnc1.Cl.Cl [Zimelidine dihydrochloride],99,86.6,107 (inactive),116 (inactive)
CC1C(=O)OC2C(O)C34C5CC(C(C)(C)C)C36C(OC(=O)C6O)OC4(C(=O)O5)C12O (centres undefined) [Ginkgolide B],104,104,101 (inactive),82.4 (inactive)
N=C1SC(=Cc2ccc(-c3ccc4c(c3)C(=O)NC4=O)o2)C(=O)N1c1ccc(Br)cc1 [Bioymifi],94.2,67.9,96.5 (inactive),277 (active)
NCC1OC(OC2C(CO)OC(OC3C(O)C(N)CC(N)C3OC3OC(CN)C(O)C(O)C3N)C2O)C(N)C(O)C1O (centres undefined) [Neomycin],99.58 ± 0.33,93.4 ± 5.1,100 (inactive),91.8 (inactive)
"COC1C=CC=C(C)C(=O)NC2=CC(=O)C=C(C2=O)C(OC)C(C)CC(OC)C(OC)C(C)C=C(C)C1OC(N)=O (centres undefined) [Herbimycin A, Streptomyces sp.]",62.4,54.7,88.3 (inactive),180 (active)
Cn1c(=O)c2c(nc(C=Cc3cccc(Cl)c3)n2C)n(C)c1=O [8-(3-Chlorostyryl)caffeine],106,94.1,100 (inactive),99.1 (inactive)
O=[N+]([O-])c1ccc(-c2nc(-c3ccc(F)cc3)c(-c3ccncc3)[nH]2)cc1,89.9,101,84.2 (inactive),139 (inactive)
CC(=O)Oc1ccccc1C(=O)O [Acetylsalicylic Acid],101,99,96.1 (inactive),102 (inactive)
NS(=O)(=O)c1cc2c(cc1Cl)NC(C1CC3C=CC1C3)NS2(=O)=O (centres undefined) [Cyclothiazide],100,105,111 (inactive),99.5 (inactive)
Cl.N=C(N=C(N)N)N1CCOCC1 [Moroxydine.HCl],106,120,98.7 (inactive),88.6 (inactive)
Cl.O=S(=O)(c1cccc2c(I)cccc12)N1CCCNCC1,105,116,99.4 (inactive),89.8 (inactive)
CC12CCc3occc3C1CCC13CC(CCC12)C(O)(CO)C3 (centres undefined) [Cafestol],103,101,103 (inactive),88.2 (inactive)

Structure (SMILES),cell number (HCC1569 [1]),cell number (TDF [2]),H1.0 immunofluorescence intensity (TDF [3]),H1.0 immunofluorescence intensity (HCC1569 [4])
O=c1cc(-c2ccc(O)cc2)oc2cc(O)c(C3OC(CO)C(O)C(O)C3O)c(O)c12 (centres undefined) [Isovitexin],99.9,109,94.3 (inactive),88.1 (inactive)
O=C(O)c1cc(=O)c2ccc(Cl)cc2[nH]1 [7-Chlorokynurenic acid],96.9,105,92 (inactive),91 (inactive)
O=C(O)Cc1sc(-c2ccccc2)nc1-c1ccc(Cl)cc1 [Fentiazac],91.8,107,89.6 (inactive),116 (inactive)
"O=C(O)C=Cc1cc(Br)c(Br)c(Br)c1Br [Casein Kinase II Inhibitor III, TBCA]",98.7,113,92.9 (inactive),105 (inactive)
COc1cc(C(C)=O)cc(-c2cc(C(C)=O)cc(OC)c2O)c1O,100,110,93.8 (inactive),100 (inactive)
COc1ccc2c(c1)c(CC(=O)N1CCOCC1)c(C)n2C(=O)c1ccc(Cl)cc1,102,104,94.6 (inactive),104 (inactive)
C[C@@H](Oc1cc(-c2cnn(C3CCNCC3)c2)cnc1N)c1c(Cl)ccc(F)c1Cl,59.6,36.3,161 (active),136 (inactive)
O=C(NOCC(O)CO)c1ccc(F)c(F)c1Nc1ccc(I)cc1F (centres undefined),105,104,87.3 (inactive),94.6 (inactive)
COC1=CC(C)C2CC3OC(=O)CC4C(C)=C(OC)C(=O)C(C2(C)C1=O)C34C (centres undefined) [Quassin],101,89.6,96.8 (inactive),94.8 (inactive)
CC(C)c1cccc(C(C)C)c1N1C(=O)c2ccc(O)cc2C1=O,60.4,59.5,119 (inactive),162 (active)
CC(C)(ON=C(C(=O)NC1C(=O)N2C(C(=O)[O-])=C(C[n+]3ccccc3)CSC12)c1csc(N)n1)C(=O)O (centres undefined) [Ceftazidime],103,103,90.2 (inactive),108 (inactive)
C=C1CCC2OC2(C)CCC2C1CC2(C)C (centres undefined) [Caryophylline],104,99,105 (inactive),91.3 (inactive)
"C=C1CC23CC1(O)CCC2C12C=CC(O)C(C)(C(=O)O1)C2C3C(=O)O (single isomer, unassigned; (+)) [(+)-Gibberellic acid]",108,112,98.6 (inactive),89.5 (inactive)
O=C1CCc2ccc(OCCCCN3CCN(c4cccc(Cl)c4Cl)CC3)cc2N1 [Aripiprazole],95.5,97,96.2 (inactive),126 (inactive)
O=C1c2cccc(O)c2C(=O)c2c(O)cc(CO)cc21 [Aloe-emodine],95.7,89.9,97.3 (inactive),99.5 (inactive)
CCCCCC=CCC=CC=CC(O)CC=CCCCC(=O)O (centres undefined),98.1,99.8,97.3 (inactive),95.8 (inactive)
Clc1cccc(CNC2=Nc3ccccc3NC23CCNCC3)c1,99,89.6,106 (inactive),124 (inactive)
COc1ccc2cc3[n+](cc2c1OC)CCc1cc2c(cc1-3)OCO2.Cl,99.4,77.9,97.4 (inactive),101 (inactive)
CCC(=O)Nc1ccc2ncnc(Nc3cccc(Br)c3)c2c1,89.4,105,93.1 (inactive),128 (inactive)
CCCCCC=CCC=CC=CC=CC(O)C(O)CCCC(=O)O (centres undefined),99.8,100,99.2 (inactive),96.6 (inactive)
Cc1ccc(-c2c(-c3nn(C)c4ncnc(N5CC[C@H](N6CCCCC6)C5)c34)cnn2C)cc1,99.6,96.4,103 (inactive),99.2 (inactive)
CCC1C(=O)N(C)c2cnc(Nc3ccc(C(=O)NC4CCN(C)CC4)cc3OC)nc2N1C1CCCC1 (centres undefined),27.1,32.4,157 (active),136 (inactive)
CC(C)NCC(O)COc1cccc2[nH]ccc12 (centres undefined) [Pindolol],98 ± 3.1,94.3 ± 2.5,98.8 (inactive),110 (inactive)
Cc1c(C)c2c(c(C)c1O)CCC(C)(COc1ccc(CC3SC(=O)NC3=O)cc1)O2 (centres undefined) [Troglitazone],99.8,93.8,101 (inactive),103 (inactive)
O=C(O)CCCC=CCC=CC=CC(O)CC=CCCCCCO (centres undefined),101,92.6,98.3 (inactive),101 (inactive)
